Sampled rows, rich in hits. Any-hit rate of the full collection: about 1.8%.
TrxR1 inh: rat TrxR1 inhibition; recombinant rTrxR1, NADPH fluorescence consumption, selenite substrate; Potency, µM (highest dose often 114 µM), for the others: at the highest dose activity change, negative = inhibition, hits mostly inhibitors; O89049; 390,000 tested, 1% active; AID 588453; also: % is scaled to controls: 0 for no effect and ±100 for the full control effect; nearly all actives have a fitted effect of over 65% in size
Target sequence (O89049 whole entry, looked up): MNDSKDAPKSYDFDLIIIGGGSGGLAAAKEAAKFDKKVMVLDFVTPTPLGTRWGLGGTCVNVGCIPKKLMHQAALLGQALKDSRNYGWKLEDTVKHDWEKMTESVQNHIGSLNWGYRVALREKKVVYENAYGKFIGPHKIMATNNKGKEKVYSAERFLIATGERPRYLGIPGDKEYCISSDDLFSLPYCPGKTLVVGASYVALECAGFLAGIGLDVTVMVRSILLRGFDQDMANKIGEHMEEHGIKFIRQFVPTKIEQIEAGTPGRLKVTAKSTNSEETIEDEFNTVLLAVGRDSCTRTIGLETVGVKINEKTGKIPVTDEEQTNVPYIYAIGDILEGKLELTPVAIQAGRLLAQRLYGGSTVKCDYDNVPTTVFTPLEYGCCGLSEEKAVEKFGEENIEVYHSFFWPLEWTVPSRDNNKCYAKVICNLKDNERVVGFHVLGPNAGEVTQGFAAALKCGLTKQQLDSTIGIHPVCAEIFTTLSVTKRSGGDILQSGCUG
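Rat TrxR1 (90 nM in the dispensed reagent) was pre-reduced with 400 uM NADPH for 5 min at room temperature, then incubated with compound for 15 min. After 400 uM selenite was added, NADPH fluorescence (Ex 340/Em 450 nm) was followed for 8 min.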
Vif-A3G inh: blocks the Vif interaction with human APOBEC3G; Potency, µM (top dose mostly 46.1 µM), for inactives: top-dose activity, negative = active, hits mostly inhibitors; HeLa A3G-eYFP + Vif (tagged APOBEC3G with the HIV-1 protein that degrades it), YFP fluorescence, overnight; AID 602310; 410,000 tested, 0.076% active; also: % is scaled to controls: 0 for no effect and ±100 for the full control effect; nearly all actives have a fitted effect of over 60% in size
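Read-out is eYFP fluorescence (Ex 488/Em 500-530) from Vif-expressing HeLa A3G-eYFP cells; more signal means A3G escaped Vif-mediated degradation. Cells plated overnight, compound pinned in, incubated overnight at 37 deg C.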
VDR inh: blocks the human vitamin D receptor; VDR-SRC2-3 peptide fluorescence polarization, 2 h; 400,000 tested, 0.93% active; P11473; Potency, µM, without a hit: max response, negative = inhibition, most hits filed as inhibitors; also: % is scaled to controls: 0 for no effect and ±100 for the full control effect
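VDR–SRC2-3 interaction, FP format. Cmpds 23 nl via pintool, brief spin, 2 h ambient incubation.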
Vif-APOBEC3F blk: inhibitors of Vif-A3F interaction; 390,000 tested, 0.2% active; HeLa A3F-eYFP + Vif (tagged APOBEC3F with the HIV-1 protein that degrades it), YFP fluorescence increase; Potency, µM (series often up to 46.1 µM), for inactives: at the top dose activity, negative = active; also: % of control where 0% means no effect; nearly all actives have a fitted effect of over 65% in size
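Fluorescence increase (Ex 488/Em 500-530) after overnight compound treatment at 37 deg C flags inhibition of Vif-driven A3F-eYFP loss in stable HeLa A3F-eYFP/Vif cells seeded overnight beforehand.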
TrxR1 substrate: substrates of rat thioredoxin reductase 1; O89049; purified TrxR1 substrate turnover, NADPH consumption readout; Potency, µM (doses to about 114 µM), for inactives: at the top dose activity change, negative = substrate turnover; 390,000 tested, 0.01% active; AID 588456; also: % is scaled to controls: 0 for no effect and ±100 for the full control effect; nearly all actives have a fitted effect of over 50% in size
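Rat TrxR1, dispensed at 90 nM, was prereduced with 400 uM NADPH (final) for 5 min at ~22 deg C, then incubated with compound 15 min before 400 uM selenite. A first-read NADPH fluorescence drop versus no-compound background flagged substrates.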
VDR inh confirm: confirmation of human vitamin D receptor inhibitors; shares compounds with VDR inh; VDR-coactivator inhibition assay, qHTS confirmation; Potency, µM, most hits filed as inhibitors; 840 tested, 89% active
VDR FP: confirmation of human VDR-coactivator binding inhibitors, fluorescein label; shares compounds with VDR inh; VDR-coactivator binding, fluorescein fluorescence polarization; Potency, µM (series often up to 57.1 µM), without a hit: at the highest dose activity change, negative = inhibition, actives largely listed as inhibitors; 840 tested, 48% active; AID 602200
VDR bla: confirmation of human vitamin D receptor inhibitors in reporter cells. shares compounds with VDR inh. VDR beta-lactamase reporter cells, FRET ratio; cells co-treated with VDR agonist LG190178. Potency, µM (top dose mostly 46.1 µM), inactives show top-dose activity change, negative = inhibition, actives largely listed as inhibitors. 840 tested, 23% active; also: % is scaled to controls: 0 for no effect and ±100 for the full control effect
VDR cytotox: cell toxicity, VDR inhibitor hit counter-screen | shares compounds with VDR inh | cytotoxicity counter-screen, cell viability, qHTS | Potency, µM (series often up to 48.3 µM), without a hit: at the top dose activity change, negative = cytotoxicity, actives largely listed as cytotoxic | 840 tested, 18% active | AID 602204;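 also: plate controls were DMSO for no effect and high-concentration cycloheximide for full effect; nearly all actives have a fitted effect of over 75% in size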
Active calls of the source: *; ? = inconclusive; / = no result given; [ ] = dose if it differs, or a comment. Calls follow the shape of the dose curve; as a rule, active = well fitted curve in the direction sought with a large enough effect; inconclusive = small, poorly fitted or top-dose-only effect, or another doubt; inactive = no such curve, though single readings can be large; an effect the other way counts as inactive or inconclusive. Potency is read from the fitted curve at half-maximal effect.

SMILES	TrxR1 inh	Vif-A3G inh	VDR inh	Vif-APOBEC3F blk	TrxR1 substrate	VDR inh confirm	VDR FP	VDR bla	VDR cytotox
N#C/C(=C1\C(=O)Nc2c(Cl)cc(Cl)cc21)c1nnc2n1CCCCC2	7%[57.1 µM]	1%	28µM*	-10%	8%[57.1 µM]	6.7*	25µM*	35%	18%
O=C(Nc1cc(S(=O)(=O)N2CCOCC2)ccc1N1CCCCC1)c1ccc(Cl)cc1	26%	-4%	?	5%	9%	9.5*	?	2%	22%
CCOc1ccccc1NC(=O)N(C)CCc1c(C)nn(CC)c1C	4%[57.1 µM]	5%	-3%	1%	-4%[57.1 µM]	/	/	/	/
COc1ccccc1N1C(=O)C2C3C=CC(CC3)C2C1=O (centres undefined)	19%	-3%	-22%	7%	-1%	/	/	/	/
COc1cc2nc(N3CCCN(C)CC3)nc(NC3CCN(Cc4ccccc4)CC3)c2cc1OC	15%[57.1 µM]	-13%	-8%	/	116%[57.1 µM]	/	/	/	/
O=C(N/N=C\c1ccccc1)c1cccc(C(=O)N/N=C\c2ccccc2)n1	12%	0%	18%	-14%	1%	/	/	/	/
O=[N+]([O-])c1ccccc1-c1ccc(C(=S)N2CCCC2)o1	-32%	-7%	40µM*	-16%	-9%	21*	?	5%	2%
CNCC(=O)NC(CCCN=C(N)N)C(=O)NC(C(=O)NC(Cc1ccc(O)cc1)C(=O)NC(C(=O)NC(Cc1cnc[nH]1)C(=O)N1CCCC1C(=O)NC(C)C(=O)O)C(C)C)C(C)C (centres undefined)	/	/	-5%	/	/	/	/	/	/
CSc1ccc(/C=C/C(=O)c2c(O)cc(C)oc2=O)cc1	-26%	-17%	?	1%	-4%	5.3*	152%	?	?
Cc1ccc(NC(=O)CSc2ccc(C(N)=O)cc2[N+](=O)[O-])cc1	-8%	0%	-19%	2%	-6%	/	/	/	/
CC(C)(C)n1ncc2c(=O)n(Cc3ccc(C(F)(F)F)cc3)cnc21	-18%	1%	/	/	-7%	/	/	/	/
CC1(OC(=O)C2CCCC2)C(=O)C=C2C=C(c3ccsc3)N(CCc3c[nH]c4ccccc34)C=C2C1=O (centres undefined)	5%	1%	?	-1%	-6%	?	?	10%	34%
COc1ccc(OC)c(NC(=O)c2nc(S(=O)(=O)Cc3ccccc3F)ncc2Cl)c1	?	0%	/	/	14%	2.8*	4µM*	16µM*	11µM*
CC(=O)c1ccc(NC(=S)NC(=O)/C=C/c2ccco2)cc1	?	-11%	?	7%	-6%	/	/	/	/
C=C1C=C(C)n2ncc(C(=O)N(CCc3ccccc3)Cc3ccccc3)c2N1	13%	3%	/	/	12%	/	/	/	/
COc1ccc(C(C(=O)NC2CCCCC2)N(C(=O)CCl)c2ccc(C)cc2)cc1 (centres undefined)	-5%	-1%	-2%	0%	2%	/	/	/	/
CCSC1=NC(C)(C)C=C(/C=C/c2ccc(Cl)cc2Cl)N1	?	-28%	?	-14%	8%	14*	16µM*	23µM*	?
CC1=NN(c2ccccc2)C(=O)/C1=C/c1ccc(Cl)cc1	-24%	3%	79µM*	-11%	-2%	15*	?	5%	9%
Cc1ccc2[nH]c(=O)c(CN(Cc3ccc4c(c3)OCO4)Cc3nnnn3Cc3ccco3)cc2c1	6%[57.1 µM]	-2%	8%	5%	-4%[57.1 µM]	/	/	/	/
CNc1ccc(Br)cc(C(=O)/C=C/c2cccc(Cl)c2Cl)c1=O	11µM*	?	?	?	5%	8.9*	-22%	23µM*	-26%
CC1(C)CC(=O)C(C(C2=C(O)CC(C)(C)CC2=O)c2ccc(O)c([N+](=O)[O-])c2)=C(O)C1	13µM*	-1%	79µM*	-1%	-7%	9.5*	?	-2%	17%
CCCC(=O)Nc1cc(S(=O)(=O)N2CCCCC2)ccc1N1CCOCC1	29%	-1%	-3%	4%	4%	/	/	/	/
O=C(CCN1CCN(c2ccc([N+](=O)[O-])cc2)CC1)c1ccc(Cl)cc1	7.1µM*	-12%	25µM*	3%	-9%	27*	13µM*	12%	?
Cc1ccc(C(=O)NCC(=O)OCC(=O)c2cccc3ccccc23)cc1	41%[0.0914 µM]	1%	?	/	-3%	/	/	/	/
O=C(/C=C/c1ccncc1)c1ccc2c(c1)OCCO2	?	?	28µM*	11%	-4%	27*	?	1%	-7%
SMILES	TrxR1 inh	Vif-A3G inh	VDR inh	Vif-APOBEC3F blk	TrxR1 substrate	VDR inh confirm	VDR FP	VDR bla	VDR cytotox
O=C(CCS(=O)(=O)c1nc(-c2ccc3c(c2)OCO3)cc(C(F)(F)F)n1)Nc1ccc(Br)cc1	71%	-26%	13µM*	-9%	35%	3.2*	3.5µM*	23µM*	?
CC(C)COc1ccc(C(=O)OCCN2CCCCC2)cc1	1%	0%	6%	-21%	0%	/	/	/	/
COc1ccccc1CCNC(=O)C(=O)NCC(c1ccco1)S(=O)(=O)c1ccc(F)cc1 (centres undefined)	-9%[57.1 µM]	0%	3%	-3%	0%[57.1 µM]	/	/	/	/
CC(=O)c1ccc(Nc2c3ccccc3cc3occc23)cc1	/	/	0%	/	/	/	/	/	/
N/C(=C\c1ccccc1)c1ccncc1	-16%	-10%	/	/	-8%	/	/	/	/
c1ccc(CCc2nn3c(Cc4ccccc4)nnc3s2)cc1	?	2%	79µM*	-12%	-9%	28*	25µM*	-5%	?
N#CN=c1snc(-c2ccccc2Cl)n1-c1ccccc1Cl	-9%	-7%	-11%	/	-3%	/	/	/	/
Cc1ccc(C(=O)c2c(C)oc3c2C(=O)C(=O)c2ccccc2-3)cc1	22%[57.1 µM]	-10%	3.5µM*	-5%	?	1.5*	4µM*	?	5.6µM*
CC1(C)CC(=O)C(C(C2=C(O)CC(C)(C)CC2=O)c2ccc(Br)s2)C(=O)C1 (centres undefined)	4µM*	-19%	10µM*	-13%	-16%	4.2*	2.8µM*	-12%	?
CCOc1ccc(/C=C/[N+](=O)[O-])c2ccccc12	?	?	20µM*	-13%	6%	6.7*	?	?	?
COc1ccc(C(=O)/C=C/C(=O)N(CC(=O)NC2CCCCC2)Cc2cccs2)c(O)c1	1µM*	?	45µM*	1%	3%	15*	?	7.3µM*	15µM*

High-throughput results: PubChem BioAssay, National Center for Advancing Translational Sciences (NCATS)
